# Results taken from PubChem BioAssay (Tox21).
# Several values for one entry are separate records, joined by “and”; a condition that tells them apart may be missing. Identical values can stand only once. Activity calls are given as the source filed them. Entries that show only a call come without a potency. Unless noted, the call rests on the fitted dose curve; in most records, active means well fitted curve in the direction sought with a large enough effect in the repeat runs; inconclusive means weak or mixed curves; inactive means no such curve, though single readings can be large; an effect the other way counts as inactive or inconclusive.
# Assays:
# [1] = qHTS assay to identify small molecule antagonists of the thyroid receptor (TR) signaling pathway - cell viability counter screen (AID 743064); further: nearly all actives have a fitted effect of over 50% in size; further: potency means the concentration at half of the fitted maximal effect
# How it was run: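 CellTiter-Fluor readout, 30 min at 37 °C/5% CO2, following 23.5 h incubation of GH3.TRE-Luc cells with test compound and 1 nM T3 (final).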
# [2] = tested on: thyroid hormone receptor (rat, GH3 cells); experiment: qHTS assay to identify small molecule agonists of the thyroid receptor (TR) signaling pathway (AID 743066; calls by dose curve)
# [3] = target: Estrogen receptor (Homo sapiens) (UniProt P03372); experiment: qHTS assay to identify small molecule antagonists of the estrogen receptor alpha (ER-alpha) signaling pathway (AID 743069; active means well fitted curve in the direction sought with a large enough effect in the signal ratio in the repeat runs, not every such curve was filed as active; inconclusive means weak or mixed curves, or effect the other way; inactive means no such curve, though single readings can be large or run the other way; the % refers to the signal ratio; further: potency means the concentration at half of the fitted maximal effect)
# How it was run: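 HEK293 ER-alpha-UAS-bla GripTite cells, held overnight in 2% charcoal-stripped FBS, 5,000 cells/well, preincubated 4 h, then compound plus 17beta-estradiol for 18 h at 37C. Beta-lactamase read by LiveBLAzer B/G FRET substrate, 2 h at room temperature.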
# [4] = qHTS assay to identify small molecule antagonists of the estrogen receptor alpha (ER-alpha) signaling pathway - cell viability counter screen (AID 743074; calls by dose curve;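 further: HEK293 cells carrying ER-alpha-UAS-bla reporter stimulated with 17beta-estradiol; nearly all actives have a fitted effect of over 45% in size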; further: potency means the concentration at half of the fitted maximal effect)
# [5] = target: Estrogen receptor (Homo sapiens) (UniProt P03372); experiment: qHTS assay to identify small molecule agonists of the estrogen receptor alpha (ER-alpha) signaling pathway (AID 743075; calls by dose curve)
# [6] = target: Estrogen receptor (Homo sapiens) (UniProt P03372); experiment: qHTS assay to identify small molecule agonists of the estrogen receptor alpha (ER-alpha) signaling pathway using the BG1 cell line (AID 743079); further: nearly all actives have a fitted effect of over 20% in size
# [7] = qHTS assay to identify small molecule antagonists of the estrogen receptor alpha (ER-alpha) signaling pathway using the BG1 cell line (AID 743080; calls by dose curve;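 further: BG1 cells stimulated with 17beta-estradiol alongside compound; series mostly up to about 70 µM; nearly all actives have a fitted effect of over 25% in size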)
# How it was run: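 BG1-Luc-4E2 cells (endogenous full-length ER-alpha, 4xERE luciferase) hormone-starved 5 days in charcoal-stripped FBS, plated 4,000/well for 24 h, then compound plus 17beta-estradiol for 21.5 h at 37 C; ONE-Glo luminescence read.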
# [8] = qHTS assay to identify small molecule antagonists of the estrogen receptor alpha (ER-alpha) signaling pathway using the BG1 cell line - cell viability counter screen (AID 743081);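 further: compound given together with 17beta-estradiol as the ER stimulus; nearly all actives have a fitted effect of over 45% in size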; further: potency means the concentration at half of the fitted maximal effect
# Aromatase (Homo sapiens) = Aromatase (Homo sapiens) (UniProt P11511); experiment: qHTS assay to identify aromatase inhibitors (AID 743083); further: nearly all actives have a fitted effect of over 55% in size; further: potency means the concentration at half of the fitted maximal effect
# [9] = qHTS assay to identify aromatase inhibitors - cell viability counter screen (AID 743084);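 further: cells stimulated with testosterone during compound exposure; nearly all actives have a fitted effect of over 55% in size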; further: potency means the concentration at half of the fitted maximal effect
# [10] = target: Aryl hydrocarbon receptor (Homo sapiens) (UniProt P35869); experiment: qHTS assay to identify small molecule that activate the aryl hydrocarbon receptor (AhR) signaling pathway (AID 743085);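 further: HG2L7.5c1 human HepG2 liver cells with stably integrated DRE-driven firefly reporter; series mostly up to about 70 µM; nearly all actives have a fitted effect of over 15% in size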
# How it was run: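 Stably transfected human liver carcinoma cells (HG2L7.5c1; 20 DRE-firefly luciferase) were incubated 5 h, dosed, and kept 24 h at 37C. Agonism was scored from increased luciferase luminescence.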
# [11] = qHTS assay to identify small molecule that activate the aryl hydrocarbon receptor (AhR) signaling pathway - cell viability counter screen (AID 743086); further: nearly all actives have a fitted effect of over 45% in size; further: potency means the concentration at half of the fitted maximal effect
# How it was run: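 HepG2-AhR-luc (HG2L7.5c1) cells, 4000/well, treated 24 h at 37 C with compound; viability measured as CellTiter-Fluor fluorescence after 30 min in the same wells as the luciferase read.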
# [12] = qHTS assay to identify small molecule antagonists of the peroxisome proliferator-activated receptor gamma (PPARg) signaling pathway - cell viability counter screen (AID 743194); conditions: Potency: co-treated with 50 nM rosiglitazone; further: nearly all actives have a fitted effect of over 55% in size; further: potency means the concentration at half of the fitted maximal effect
# How it was run: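 Cytotoxicity counter screen in PPARg-bla HEK293H cells, same wells as reporter assay. Compounds plus 50 nM rosiglitazone (final) for 17 h at 37 C, then viability read by CellTiter-Glo luminescence.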
# [13] = qHTS assay for small molecule agonists of the antioxidant response element (ARE) signaling pathway (AID 743202; active means well fitted activation curve with a large enough effect in the signal ratio in the repeat runs, not every such curve was filed as active; inconclusive means weak or mixed curves, or effect the other way; inactive means no such curve, though single readings can be large or run the other way; the % refers to the signal ratio)
# How it was run: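 ARE-bla HepG2 cells (beta-lactamase reporter under the antioxidant response element), plated 5 hours, then exposed to compounds 16 hours at 37 C. LiveBLAzer B/G FRET substrate added for 2 hours at room temperature; fluorescence intensity read.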
# [14] = qHTS assay for small molecule agonists of the antioxidant response element (ARE) signaling pathway - cell viability counter screen (AID 743203; calls by dose curve; further: nearly all actives have a fitted effect of over 55% in size; further: potency means the concentration at half of the fitted maximal effect)
# How it was run: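 HepG2 cells carrying ARE-driven beta-lactamase; 2,000 cells/well; 5 hrs plating; compound pinned from DMSO; 16 hrs 37C/5% CO2; CellTiter-Glo added; 30 min RT; luminescence.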
# [15] = qHTS assay for small molecule activators of the heat shock response signaling pathway - cell viability counter screen (AID 743209); further: nearly all actives have a fitted effect of over 50% in size; further: potency means the concentration at half of the fitted maximal effect
# How it was run: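 Luminescence from CellTiter-Glo, added after the beta-lactamase FRET read, gave the viability signal. Cells were HSE-bla HeLa treated with DMSO-dissolved compounds for 5 h at 37 C following overnight plating.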
# [16] = target: Peroxisome proliferator-activated receptor gamma (Homo sapiens) (UniProt P37231); experiment: qHTS assay to identify small molecule agonists of the peroxisome proliferator-activated receptor gamma (PPARg) signaling pathway (AID 743094; active means well fitted activation curve with a large enough effect in the signal ratio in the repeat runs, not every such curve was filed as active; inconclusive means weak or mixed curves, or effect the other way; inactive means no such curve, though single readings can be large or run the other way; the % refers to the signal ratio)
# How it was run: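 Beta-lactamase FRET fluorescence was the read-out after a 1 h room-temperature substrate step, following 17 h compound treatment at 37C of HEK293H cells expressing a UAS-driven bla reporter responsive to PPARg.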
# [17] = qHTS assay for small molecule activators of the heat shock response signaling pathway (AID 743210; active means well fitted activation curve with a large enough effect in the signal ratio in the repeat runs, with a control signal flat, not every such curve was filed as active; inconclusive means weak or mixed curves; the % refers to the signal ratio; further: series mostly up to about 63 µM)
# How it was run: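 HSE-bla HeLa cells (beta-lactamase reporter under heat shock response elements), plated overnight, then exposed to compounds 5 h at 37 C; LiveBLAzer B/G FRET substrate added, 2.5 h at room temperature, fluorescence intensity read.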
# [18] = qHTS assay to identify small molecule antagonists of the thyroid receptor (TR) signaling pathway (AID 743065); further: nearly all actives have a fitted effect of over 55% in size; further: potency means the concentration at half of the fitted maximal effect
# How it was run: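 GH3.TRE-Luc rat pituitary cells (two TREs driving luciferase) were dosed with compound, then stimulated with 1 nM T3 (final) for 23.5 h at 37 C. ONE-Glo luminescence was the read-out, with CellTiter-Fluor fluorescence as the cytotoxicity counter-screen.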
# [19] = target: Peroxisome proliferator-activated receptor gamma (Homo sapiens) (UniProt P37231); experiment: qHTS assay to identify small molecule antagonists of the peroxisome proliferator-activated receptor gamma (PPARg) signaling pathway (AID 743191; calls by dose curve; further: series mostly up to about 63 µM; nearly all actives have a fitted effect of over 30% in size)
# How it was run: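 GeneBLAzer PPARg UAS-bla HEK293H cells, 5 h post-plating, exposed to compounds 17 h at 37C. LiveBLAzer B/G FRET substrate added for 1 h at room temperature; beta-lactamase reporter read by fluorescence intensity.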
# Aromatase (Homo sapiens), sequence (P11511 whole entry, looked up): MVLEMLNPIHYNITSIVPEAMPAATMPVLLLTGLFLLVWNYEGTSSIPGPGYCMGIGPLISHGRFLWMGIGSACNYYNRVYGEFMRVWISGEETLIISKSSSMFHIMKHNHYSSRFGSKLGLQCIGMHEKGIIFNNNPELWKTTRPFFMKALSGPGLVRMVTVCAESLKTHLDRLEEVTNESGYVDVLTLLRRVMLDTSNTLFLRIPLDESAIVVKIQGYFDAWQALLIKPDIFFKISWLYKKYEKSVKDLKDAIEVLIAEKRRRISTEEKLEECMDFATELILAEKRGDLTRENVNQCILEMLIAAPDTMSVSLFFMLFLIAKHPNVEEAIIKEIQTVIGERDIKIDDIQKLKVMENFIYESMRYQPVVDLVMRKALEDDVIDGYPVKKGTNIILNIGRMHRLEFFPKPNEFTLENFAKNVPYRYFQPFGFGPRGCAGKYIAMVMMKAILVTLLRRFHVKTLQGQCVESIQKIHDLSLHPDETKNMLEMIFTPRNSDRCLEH
# Aryl hydrocarbon receptor (Homo sapiens), sequence (P35869 whole entry, looked up): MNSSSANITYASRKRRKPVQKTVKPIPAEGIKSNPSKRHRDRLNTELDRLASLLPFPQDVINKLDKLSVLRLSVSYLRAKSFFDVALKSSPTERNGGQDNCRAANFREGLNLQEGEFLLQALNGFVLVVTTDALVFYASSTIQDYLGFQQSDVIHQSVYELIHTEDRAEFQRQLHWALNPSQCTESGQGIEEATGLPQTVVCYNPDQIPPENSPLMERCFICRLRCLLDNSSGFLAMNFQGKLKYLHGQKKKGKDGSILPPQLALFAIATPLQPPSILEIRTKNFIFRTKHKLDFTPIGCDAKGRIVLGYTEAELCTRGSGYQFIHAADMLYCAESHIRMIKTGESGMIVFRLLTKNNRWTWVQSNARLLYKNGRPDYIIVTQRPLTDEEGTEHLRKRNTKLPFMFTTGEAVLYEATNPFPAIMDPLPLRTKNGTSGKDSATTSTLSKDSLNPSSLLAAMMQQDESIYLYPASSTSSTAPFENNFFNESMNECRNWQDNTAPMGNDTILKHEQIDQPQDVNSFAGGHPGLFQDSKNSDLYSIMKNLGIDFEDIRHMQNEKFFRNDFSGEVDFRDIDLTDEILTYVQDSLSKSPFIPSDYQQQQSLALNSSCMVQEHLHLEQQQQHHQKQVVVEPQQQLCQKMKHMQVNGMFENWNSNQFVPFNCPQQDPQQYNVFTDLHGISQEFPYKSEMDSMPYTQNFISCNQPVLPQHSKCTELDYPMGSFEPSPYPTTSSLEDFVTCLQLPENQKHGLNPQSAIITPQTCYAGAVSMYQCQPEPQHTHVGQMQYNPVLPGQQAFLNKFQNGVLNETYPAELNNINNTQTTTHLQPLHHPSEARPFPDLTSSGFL
# Peroxisome proliferator-activated receptor gamma (Homo sapiens), sequence (P37231 whole entry, looked up): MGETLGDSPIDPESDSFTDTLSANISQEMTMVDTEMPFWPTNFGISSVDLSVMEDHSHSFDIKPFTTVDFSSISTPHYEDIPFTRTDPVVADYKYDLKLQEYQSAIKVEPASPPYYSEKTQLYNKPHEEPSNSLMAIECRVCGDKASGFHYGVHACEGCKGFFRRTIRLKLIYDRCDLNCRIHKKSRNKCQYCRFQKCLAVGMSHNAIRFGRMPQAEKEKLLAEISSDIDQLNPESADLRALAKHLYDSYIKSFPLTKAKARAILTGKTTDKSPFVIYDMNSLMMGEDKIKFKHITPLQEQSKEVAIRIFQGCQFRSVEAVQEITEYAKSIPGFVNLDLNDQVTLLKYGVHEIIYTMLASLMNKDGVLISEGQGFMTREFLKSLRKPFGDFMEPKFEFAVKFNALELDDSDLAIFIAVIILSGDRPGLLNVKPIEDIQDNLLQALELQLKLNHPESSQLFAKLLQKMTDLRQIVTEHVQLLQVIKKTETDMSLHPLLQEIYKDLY
# Estrogen receptor (Homo sapiens), sequence (P03372 whole entry, looked up): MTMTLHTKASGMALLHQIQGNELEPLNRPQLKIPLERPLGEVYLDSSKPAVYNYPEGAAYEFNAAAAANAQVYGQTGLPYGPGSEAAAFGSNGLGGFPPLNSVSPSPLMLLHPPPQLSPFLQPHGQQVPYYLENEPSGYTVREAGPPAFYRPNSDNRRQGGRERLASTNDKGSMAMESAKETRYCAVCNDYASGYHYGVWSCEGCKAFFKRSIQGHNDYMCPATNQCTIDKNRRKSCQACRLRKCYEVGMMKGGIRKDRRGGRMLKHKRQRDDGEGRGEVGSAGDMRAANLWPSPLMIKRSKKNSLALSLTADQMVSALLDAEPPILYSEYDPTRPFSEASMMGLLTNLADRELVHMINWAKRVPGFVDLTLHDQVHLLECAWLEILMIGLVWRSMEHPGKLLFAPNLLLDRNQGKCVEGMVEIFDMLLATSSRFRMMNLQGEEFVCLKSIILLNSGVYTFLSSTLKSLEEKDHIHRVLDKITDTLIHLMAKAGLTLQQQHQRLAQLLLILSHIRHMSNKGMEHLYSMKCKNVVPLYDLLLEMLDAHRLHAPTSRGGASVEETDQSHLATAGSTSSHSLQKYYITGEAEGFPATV
SMILES,Potency [1],Potency [2],Potency [3],Potency [4],Potency [5],Potency [6],Potency [7],Potency [8],Potency (Aromatase (Homo sapiens)),Potency [9],Potency [10],Potency [11],Potency [12],Potency [13],Potency [14],Potency [15],Potency [16],Potency [17],Potency [18],Potency [19]
O=C(O)C(O)C(O)C(=O)O (stereo not drawn),inactive,inactive,inactive,inactive,inactive,inactive,inactive,inactive,inactive,inactive,inactive,inactive,inactive,inactive,inactive,inactive,,,,
COc1ccc(C(=O)c2c(C)n(CCN3CCOCC3)c3ccccc23)cc1,inactive,inactive,,inactive,,,,,inactive,inactive,,inactive,inactive,inactive,inactive,inactive,inactive,inactive,,
CCCCCCCCn1sccc1=O,6.13 µM (active) and 5.09 µM (active),,,55.1 µM (active) and 51.3 µM (active),,,inactive,inactive,10.9 µM (active) and 32.1 µM (active),12.2 µM (active) and 40.4 µM (active),inactive,inactive,34.7 µM (active) and 28.9 µM (active),,21.7 µM (active) and 25.5 µM (active),inactive,inactive,,4.87 µM (active) and 3.6 µM (active),
c1ccc2c(c1)-c1cccc3cccc-2c13,inactive,inactive,,inactive,,,,inactive,inactive,inactive,,inactive,inactive,inactive,inactive,inactive,,inactive,inactive,
C[CH2][Hg][S]c1ccccc1C(=O)O,298 nM (active) and 273 nM (active),,,13.4 µM (active) and 12.3 µM (active),,,,21.1 µM (active) and 17.2 µM (active),5.96 µM (active) and 1.09 µM (active),5.96 µM (active) and 1.09 µM (active),inactive,16.8 µM (active) and 6.86 µM (active),2.45 µM (active) and 8.41 µM (active),,1.72 µM (active) and 5.96 µM (active),19.5 µM (active) and 15 µM (active),,,335 nM (active) and 243 nM (active),
COc1ccc2c(c1OC)C(=O)O[C@H]2[C@@H]1c2cc3c(cc2CCN1C)OCO3,inactive,inactive,,inactive,,,,inactive,inactive,inactive,,inactive,inactive,inactive,inactive,inactive,inactive,inactive,inactive,inactive
CCCN(CCOc1c(Cl)cc(Cl)cc1Cl)C(=O)n1ccnc1,62.4 µM (active),inactive,,inactive,,,,inactive,1.57 µM (active) and 969 nM (active),inactive,,inactive,inactive,,,inactive,inactive,inactive,27.9 µM (active) and 61.1 µM (active),
O=C(O)c1ccc(=O)[nH]c1,,,,,,,,,,,,,,inactive,inactive,inactive,,inactive,,
CC1(C)CC(=O)CC(C)(C)N1[O],inactive,,,inactive,,,,inactive,inactive,inactive,inactive,inactive,inactive,,inactive,inactive,inactive,inactive,,
C[C@H]1[C@@H]2Cc3ccc(O)cc3[C@@]1(C)CCN2C,inactive,inactive,,,,,,,,inactive,inactive,inactive,inactive,,inactive,inactive,,inactive,,
CCOC(=O)NC(O)C(Cl)(Cl)Cl (stereo not drawn),,inactive,inactive,inactive,inactive,inactive,,inactive,inactive,inactive,inactive,inactive,inactive,inactive,inactive,,inactive,inactive,inactive,
CCOP(=O)(SC(C)CC)N1CCSC1=O (stereo not drawn),inactive,,,inactive,,,,inactive,inactive,inactive,inactive,inactive,inactive,,inactive,inactive,inactive,inactive,,inactive
CCCCCCCCCCCCCCCl,,inactive,inactive,inactive,inactive,inactive,,inactive,inactive,inactive,,inactive,inactive,,inactive,inactive,inactive,inactive,inactive,
C[C@H](N)[C@H](O)c1ccc(O)c(O)c1,26.6 µM (active),,,inactive,inactive,inactive,,,inactive,inactive,inactive,inactive,inactive,,inactive,inactive,inactive,inactive,,
N#CC(C#N)=Cc1ccc(O)c(O)c1,,inactive,inactive,inactive,,inactive,inactive,inactive,inactive,inactive,inactive,inactive,,,inactive,inactive,inactive,inactive,26.6 µM (active),inactive
O=S(=O)(Cl)Cl,inactive,,,inactive,inactive,inactive,,inactive,inactive,,inactive,inactive,inactive,,inactive,inactive,inactive,inactive,,inactive
CC(Cl)C(=O)O (stereo not drawn),,inactive,,inactive,,,,inactive,inactive,inactive,inactive,inactive,inactive,inactive,inactive,inactive,inactive,inactive,inactive,inactive
Cc1nc(N(C)C)nc(OC(=O)N(C)C)c1C,,inactive,inactive,inactive,inactive,inactive,inactive,inactive,inactive,inactive,inactive,inactive,inactive,,inactive,inactive,inactive,inactive,inactive,inactive
C=CCN1C[C@H](C)N([C@H](c2ccc(C(=O)N(CC)CC)cc2)c2cccc(OC)c2)C[C@H]1C,,inactive,inactive,inactive,inactive,inactive,inactive,inactive,inactive,inactive,inactive,inactive,inactive,,inactive,inactive,,inactive,,inactive
O=C(O)C(F)(F)C(F)(F)C(F)(F)C(F)(F)C(F)(F)C(F)(F)C(F)(F)C(F)(F)F,,inactive,27.5 µM [inconclusive] (active),inactive,inactive,inactive,inactive,inactive,inactive,inactive,inactive,inactive,inactive,,61.1 µM (active),inactive,,,,
CN1C(=O)CN=C(c2ccccc2)c2cc([N+](=O)[O-])ccc21,,inactive,,inactive,inactive,,,inactive,inactive,,inactive,inactive,inactive,inactive,inactive,inactive,inactive,inactive,,inactive
NC(=S)c1c(Cl)cccc1Cl,inactive,,inactive,inactive,inactive,inactive,inactive,inactive,inactive,inactive,inactive,inactive,inactive,,inactive,inactive,inactive,inactive,,inactive
